# From PubChem BioAssay (EPA / NIEHS)
# Calls of active or inactive are those of the source. How the source made its calls: active means hit-call score of the fitted dose curve at least 0.9, where 1 is the maximum; inconclusive means response in the unintended direction; inactive means score below 0.9.
# Test system: IYD (gene 389434)
# Assay: CCTE_GLTED_hIYD: CCTE's human Iodotyrosine Deiodinase (xIYD) Inhibition Assay, Great Lakes Toxicology and Ecology Division (GLTED) Lab (AID 2284317);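 further: cell-free human IYD enzyme made in baculovirus insect cells; iodide freed from monoiodotyrosine measured by cerium arsenite color change at 420 nm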
# Method in brief: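 Iodide liberated from monoiodotyrosine by baculovirus-expressed human IYD over 3 h was determined colorimetrically (Sandell-Kolthoff, 420 nm) after Dowex separation; inhibition is loss of signal versus DMSO.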
smiles,measurement,value
N[C@@H](Cc1ccc(O)c([N+](=O)[O-])c1)C(=O)O,AC50,25.3 nM (active)
